Assay results as given in the supplement of paper PMC8728848.
Shown is part of a subset that was picked to be rich in the strongest signals.

How the values were obtained:
Experiment in all cases: glycan array binding signal (z-score within array); higher = stronger binding
Conditions in all cases: glycan notation: IUPAC condensed, linker removed
[1] = target: Fuc(a1-2)Gal(b1-3)GalNAc(b1-4)[Neu5Ac(a2-3)]Gal(b1-4)Glc
Procedure, shortened: (§1)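 Negative Z-scores can be read as non-binding. The Z-score is calculated within each array and then averaged across arrays of one protein sequence at different concentrations or buffers and across linkers. Arrays, 3228 in all, were curated from the Consortium for Functional Glycomics database and kept only where the protein sequence was available.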

[2] = target: Fuc(a1-2)Gal(b1-3)[Fuc(a1-4)]GlcNAc(b1-2)Man(a1-3)[Fuc(a1-2)Gal(b1-3)[Fuc(a1-4)]GlcNAc(b1-2)Man(a1-3)]Man(b1-4)GlcNAc(b1-4)GlcNAc
Procedure, shortened: as §1

[3] = target: Fuc(a1-2)Gal(b1-3)[Fuc(a1-4)]GlcNAc(b1-3)[Gal(b1-4)GlcNAc(b1-6)]Gal(b1-4)Glc
Procedure, shortened: as §1

[4] = target: Fuc(a1-2)Gal(b1-4)GlcNAc(b1-2)Man(a1-3)[Fuc(a1-2)Gal(b1-4)GlcNAc(b1-2)Man(a1-6)]Man(b1-4)GlcNAc(b1-4)[Fuc(a1-6)]GlcNAc
Procedure, shortened: as §1

[5] = target: Fuc(a1-2)Gal(b1-4)[Fuc(a1-3)]GlcNAc(b1-3)GalNAc
Procedure, shortened: as §1

[6] = target: Fuc(a1-2)Gal(b1-4)[Fuc(a1-3)]GlcNAc(b1-3)[Neu5Ac(a2-6)Gal(b1-4)GlcNAc(b1-6)]Gal(b1-4)Glc
Procedure, shortened: as §1

[7] = target: Fuc(a1-2)[Gal(a1-3)]Gal(b1-4)[Fuc(a1-3)]GlcNAc
Procedure, shortened: as §1

[8] = target: Fuc(a1-2)[GalNAc(a1-3)]Gal(b1-4)GlcNAc(b1-2)Man(a1-3)[Fuc(a1-2)[GalNAc(a1-3)]Gal(b1-4)GlcNAc(b1-2)Man(a1-6)]Man(b1-4)GlcNAc(b1-4)[Fuc(a1-6)]GlcNAc
Procedure, shortened: as §1

[9] = target: Fuc(a1-2)[GalNAc(a1-3)]Gal(b1-4)[Fuc(a1-3)]GlcNAc(b1-3)GalNAc
Procedure, shortened: as §1

Fuc(a1-3)GlcNAc = target: Fuc(a1-3)GlcNAc
Procedure, shortened: as §1

[10] = target: Fuc(a1-3)[Gal(b1-4)]GlcNAc(b1-2)Man(a1-3)[Fuc(a1-3)[Gal(b1-4)]GlcNAc(b1-2)Man(a1-6)]Man(b1-4)GlcNAc(b1-4)GlcNAc
Procedure, shortened: as §1

Gal(a1-3)Gal(b1-3)GlcNAc = target: Gal(a1-3)Gal(b1-3)GlcNAc
Procedure, shortened: as §1

[11] = target: Gal(a1-3)Gal(b1-3)GlcNAc(b1-2)Man
Procedure, shortened: as §1

[12] = target: Gal(a1-3)Gal(b1-3)[Fuc(a1-4)]GlcNAc(b1-2)Man(a1-3)[Gal(a1-3)Gal(b1-3)[Fuc(a1-4)]GlcNAc(b1-2)Man(a1-6)]Man(b1-4)GlcNAc(b1-4)GlcNAc
Procedure, shortened: as §1

[13] = target: Gal(a1-3)Gal(b1-4)GlcNAc(b1-2)Man(a1-3)[Gal(a1-3)Gal(b1-4)GlcNAc(b1-2)Man(a1-6)]Man(b1-4)GlcNAc(b1-4)GlcNAc
Procedure, shortened: as §1

[14] = target: Gal(a1-3)Gal(b1-4)GlcNAc(b1-6)GalNAc
Procedure, shortened: as §1

Gal(b1-2)Gal = target: Gal(b1-2)Gal
Procedure, shortened: as §1

[15] = target: Gal(b1-3)GlcNAc(b1-3)Gal(b1-4)GlcNAc(b1-2)[Gal(b1-3)GlcNAc(b1-3)Gal(b1-4)GlcNAc(b1-6)]Man(a1-6)[Gal(b1-3)GlcNAc(b1-3)Gal(b1-4)GlcNAc(b1-2)Man(a1-3)]Man(b1-4)GlcNAc(b1-4)[Fuc(a1-6)]GlcNAc
Procedure, shortened: as §1

[16] = target: Gal(b1-3)GlcNAc(b1-3)GalNAc
Procedure, shortened: as §1

[17] = target: Gal(b1-3)[Fuc(a1-4)]GlcNAc(b1-2)Man(a1-3)[Gal(b1-3)[Fuc(a1-4)]GlcNAc(b1-2)Man(a1-6)]Man(b1-4)GlcNAc(b1-4)[Fuc(a1-6)]GlcNAc
Procedure, shortened: as §1

[18] = target: Gal(b1-3)[Fuc(a1-4)]GlcNAc(b1-6)GalNAc
Procedure, shortened: as §1

[19] = target: Gal(b1-3)[Neu5Ac(a2-6)]GlcNAc(b1-4)Gal(b1-4)Glc
Procedure, shortened: as §1

[20] = target: Gal(b1-4)GlcNAc(b1-2)Man(a1-3)[Gal(b1-4)GlcNAc(b1-2)Man(a1-6)]Man(b1-4)GlcNAc(b1-4)[Fuc(a1-6)]GlcNAc
Procedure, shortened: as §1

[21] = target: Gal(b1-4)GlcNAc(b1-2)[Gal(b1-4)GlcNAc(b1-4)]Man(a1-3)[GlcNAc(b1-4)][Gal(b1-4)GlcNAc(b1-2)[Gal(b1-4)GlcNAc(b1-6)]Man(a1-6)]Man(b1-4)GlcNAc(b1-4)GlcNAc
Procedure, shortened: as §1

[22] = target: Gal(b1-4)GlcNAc(b1-2)[Gal(b1-4)GlcNAc(b1-6)]Man(a1-6)[Gal(b1-4)GlcNAc(b1-2)Man(a1-3)]Man(b1-4)GlcNAc(b1-4)GlcNAc
Procedure, shortened: as §1

[23] = target: Gal(b1-4)GlcNAc(b1-3)Gal(b1-4)GlcNAc(b1-2)Man(a1-3)[Gal(b1-4)GlcNAc(b1-3)Gal(b1-4)GlcNAc(b1-2)Man(a1-6)]Man(b1-4)GlcNAc(b1-4)GlcNAc
Procedure, shortened: as §1

[24] = target: Gal(b1-4)GlcNAc(b1-3)Gal(b1-4)GlcNAc(b1-2)Man(a1-3)[Gal(b1-4)GlcNAc(b1-3)Gal(b1-4)GlcNAc(b1-2)Man(a1-6)]Man(b1-4)GlcNAc(b1-4)[Fuc(a1-6)]GlcNAc
Procedure, shortened: as §1

[25] = target: Gal(b1-4)GlcNAc(b1-3)Gal(b1-4)GlcNAc(b1-3)Gal(b1-4)GlcNAc(b1-2)Man(a1-3)[Gal(b1-4)GlcNAc(b1-3)Gal(b1-4)GlcNAc(b1-3)Gal(b1-4)GlcNAc(b1-2)Man(a1-6)]Man(b1-4)GlcNAc(b1-4)GlcNAc
Procedure, shortened: as §1

[26] = target: Gal(b1-4)GlcNAc(b1-3)Gal(b1-4)GlcNAc(b1-3)Gal(b1-4)GlcNAc(b1-2)Man(a1-3)[Gal(b1-4)GlcNAc(b1-3)Gal(b1-4)GlcNAc(b1-3)Gal(b1-4)GlcNAc(b1-2)Man(a1-6)]Man(b1-4)GlcNAc(b1-4)[Fuc(a1-6)]GlcNAc
Procedure, shortened: as §1

B1: Pbx2CASH domain (Cryptococcus neoformans) (protein)
chain: GIPGPNRLYRLSGPIIFTAADQEIATYGYPTGSERAVLRVEGRNTATAIQGDCRRCARVSVKNLVVDGNRKKLGRMRDFQLATGLVVLGGNEGQSIQNSWIKNPRGFTAIHIREGDKLQCSGARVEKNEIGPVGEEYDPEKDGDDPEMSPLGRPLADGVSIACRDSFIRDNTFRDNTDAAIVVYCSPGTLIHA
glycan array binding signal (z-score) [1]: -0.327
glycan array binding signal (z-score) [2]: 0.448
glycan array binding signal (z-score) [3]: -0.27
glycan array binding signal (z-score) [4]: 0.625
glycan array binding signal (z-score) [5]: 5.37
glycan array binding signal (z-score) [6]: 0.299
glycan array binding signal (z-score) [7]: -0.331
glycan array binding signal (z-score) [8]: -0.315
glycan array binding signal (z-score) [9]: 2.74
glycan array binding signal (z-score) (Fuc(a1-3)GlcNAc): -0.751
glycan array binding signal (z-score) [10]: -0.141
glycan array binding signal (z-score) (Gal(a1-3)Gal(b1-3)GlcNAc): 0.751
glycan array binding signal (z-score) [11]: 1.4
glycan array binding signal (z-score) [12]: 2.46
glycan array binding signal (z-score) [13]: 0.227
glycan array binding signal (z-score) [14]: -0.025
glycan array binding signal (z-score) (Gal(b1-2)Gal): -0.585
glycan array binding signal (z-score) [15]: 2.19
glycan array binding signal (z-score) [16]: 0.422
glycan array binding signal (z-score) [17]: -0.077
glycan array binding signal (z-score) [18]: 1.39
glycan array binding signal (z-score) [19]: -0.128
glycan array binding signal (z-score) [20]: -0.487
glycan array binding signal (z-score) [21]: 0.057
glycan array binding signal (z-score) [22]: -0.632
glycan array binding signal (z-score) [23]: 3.98
glycan array binding signal (z-score) [24]: 0.897
glycan array binding signal (z-score) [25]: 6.89
glycan array binding signal (z-score) [26]: 0.266
